Screens: PubChem, several laboratories
IDE act: human IDE activators in live cells, primary screen, fluorescence polarization, HEK cells, FAbeta-B substrate; activation, % at 5.96 µM; AID 493087, 2011; actives 0.073% (n = 340,000); Insulin-degrading enzyme (Homo sapiens), P14735; FAbeta-B cleavage; 0% vehicle, 100% cell-free pure enzyme wells;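 active = activation above the mean of all tested compounds plus 3 SD, set per screening campaign, cut at about 17% in these data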
PP5 inh: PP5 phosphatase inhibitors, primary screen, biochemical, fluorescence; Serine/threonine-protein phosphatase 5 (Homo sapiens), P53041; purified PP5c, OMFP substrate fluorescence; inhibition, % at 6.7 µM; actives 0.18% (n = 320,000);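 active = inhibition above the campaign's mean inhibition across all tested compounds plus 3 SD, cut at about 9.5% in these data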
IDE cell inh: human IDE inhibitors in live cells, primary screen, fluorescence polarization, HEK cells, FAbetaB substrate; Insulin-degrading enzyme (Homo sapiens), P14735; FAbetaB cleavage; inhibition, % at 5.59 µM; actives 0.41% (n = 320,000);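 active = percent inhibition above the average of all tested compounds plus 3 SD, set per screening campaign, cut at about 16% in these data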;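 note: IDE supplied by intact live HEK cells; FP after avidin binding of uncleaved biotin substrate so inhibition keeps polarization high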
SKKanGAS inh: S. pyogenes SKKanGAS growth inhibitors in kanamycin, primary screen, streptokinase expression inhibitor project, SKKanGAS strain, BacTiter-Glo luminescence; inhibition, % at 7.5 µM; 6 h; actives 1.3% (n = 300,000);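 active = mean replicate score, as percent of positive control median, at least 50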;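 note: strain carries kanamycin resistance gene driven by streptokinase promoter and grows in 40 µg/ml kanamycin; loss of luminescence reflects streptokinase promoter inhibition or plain growth inhibition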
PP1 inh: PP1-alpha phosphatase inhibitors, primary screen, counter-screen for PP5 inhibitor project, biochemical, fluorescence, OMFP substrate, single point; Serine/threonine-protein phosphatase PP1-alpha catalytic subunit (Homo sapiens), P62136; purified PP1alpha; inhibition, % at 6.7 µM; actives 0.9% (n = 320,000);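 active = inhibition above the mean inhibition of all tested compounds plus 3 SD, computed separately for each screening campaign, cut at about 15% in these data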
Target sequence (P62136 whole entry, looked up): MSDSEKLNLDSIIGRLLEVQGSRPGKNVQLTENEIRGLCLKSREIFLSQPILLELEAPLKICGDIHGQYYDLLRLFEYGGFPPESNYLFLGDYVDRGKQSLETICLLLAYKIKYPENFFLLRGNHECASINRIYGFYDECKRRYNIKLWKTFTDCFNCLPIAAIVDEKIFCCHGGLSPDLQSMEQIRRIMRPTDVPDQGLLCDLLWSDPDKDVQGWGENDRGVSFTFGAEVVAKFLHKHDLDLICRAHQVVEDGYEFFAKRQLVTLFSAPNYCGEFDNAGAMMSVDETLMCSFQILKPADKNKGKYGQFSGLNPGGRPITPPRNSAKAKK
Granule exo inh: LAMP-1 surface exposure blockers, TALL-104 cells – cell-based, flow cytometry, MLPCN library, primary screen. TALL-104 LAMP-1 surface exposure; cells stimulated with thapsigargin and PMA. inhibition, % at 10 µM. actives 0.66% (n = 360,000);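 active = inhibition above about 55%, limit read from the data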
PP5 inh confirm: PP5 phosphatase inhibitors, confirmation, biochemical, fluorescence, human; actives 22% (n = 460); Purified PP5, fluorogenic phosphatase substrate; shares compounds with PP5 inh; AID 2331, 2010; inhibition, % at 6.7 µM; in the data active = inhibition above about 9.5%
PP1 counter 3x: PP1 phosphatase inhibitors, counter-screen for PP5 inhibitor project, biochemical, fluorescence, triplicate; shares compounds with PP5 inh; PP1 enzyme, fluorescent phosphatase substrate; inhibition, % at 6.7 µM; actives 4% (n = 460); AID 2355, 2010; in the data active = inhibition above about 16%
Hits are given with their value; . = inactive; / = no result given. Shown are actives, neighbours in structure and some others; about 2.8% of the full set was active somewhere.

SMILES | IDE act | PP5 inh | IDE cell inh | SKKanGAS inh | PP1 inh | Granule exo inh | PP5 inh confirm | PP1 counter 3x
Cc1cccc(C(=O)Nc2cccc(C(=O)N3CCOCC3)c2)c1 | . | . | . | . | . | . | / | /
CCCCNS(=O)(=O)c1ccc(NC(=O)C(Sc2ccccc2)c2ccccc2)cc1 (stereo not given) | . | 10.3 | . | . | . | . | . | .
Cc1c(N=c2c(=O)c3ccccc3c2=O)c(=O)n(-c2ccccc2)n1C | / | 12.7 | . | . | . | / | 34.6 | .
Cn1c(SCCOc2cccc(Cl)c2)nnc1-c1ccncc1 | . | . | . | . | . | . | / | /
COc1ccc(CCN2CCCn3c2nc2c3c(=O)n(CC(N)=O)c(=O)n2C)cc1OC | . | / | / | . | / | . | / | /
COc1ccc2nc(C(F)(F)C(F)(F)F)c(C#N)c(N)c2c1 | . | 9.8 | . | . | . | . | . | .
O=C(O)c1ccc(S(=O)(=O)/N=C2\C=C(Nc3ccccc3F)C(=O)c3ccccc32)cc1 | . | 9.6 | . | 88.3 | . | . | 42.5 | .
COc1ccc(C(=O)Nc2ccc(S(=O)(=O)N3CCCCC3C)cc2)c(OC)c1OC (stereo not given) | . | 11.3 | . | . | . | . | . | .
O=C(c1cc(-c2ccc(Cl)cc2)n(-c2ccc(Cl)cc2)n1)N1CCOCC1 | . | 13.2 | . | . | . | . | . | .
Cc1ccccc1-n1c(SCC(N)=O)nc2sc(-c3ccccc3)cc2c1=O | . | . | . | . | . | . | / | /
Clc1ccc(SCc2cc(-c3ccccc3)on2)cc1 | . | . | . | . | . | . | / | /
CCC(C(=O)Nc1c(C)cccc1C)n1c(-c2ccc(=O)[nH]c2)nc2ccccc21 (stereo not given) | / | / | / | / | / | . | / | /
CC(C)Oc1cc(NC(=O)CS(=O)CC(=O)Nc2cccc(C(F)(F)F)c2)c(Cl)cc1Cl (stereo not given) | . | 12.8 | . | . | . | . | . | .
Cc1ccccc1NC1=C/C(=N\S(=O)(=O)c2cccs2)c2ccccc2C1=O | . | 14.8 | . | 90.2 | . | . | 51.2 | .
O=C(N1CCOCC1)N1CCN(C(c2ccccc2)c2ccccc2)CC1 | . | 10.5 | . | . | . | . | . | .
O=C(NCc1cccc(C(F)(F)F)c1)c1csc([C@@H]2O[C@H](CO)[C@H](O)[C@H](O)[C@H]2O)n1 | / | / | / | / | / | . | / | /
O=C(NCC1CCCO1)c1ccc(N2CCCCC2)c([N+](=O)[O-])c1 (stereo not given) | . | . | . | . | . | . | / | /
COc1ccc(N/C=C/C(=O)c2ccc(OC)c(OC)c2)cc1 | . | . | . | . | . | . | / | /
COc1ccc(C(=O)N/C(=C\c2cn(S(=O)(=O)N(C)C)c3ccccc23)C(=O)N2CCCC2)cc1 | / | / | / | / | / | . | / | /
O=C(CSc1nnc(-c2cccs2)o1)NCC1CN(Cc2ccccc2)CCO1 (stereo not given) | . | 19.2 | . | . | . | . | . | .
CCOc1cc(/C=C2\C(=O)N(c3ccc(C(N)=O)cc3)N=C2C)ccc1OC(=O)c1cccs1 | . | 12.1 | . | . | . | . | . | .
CCOc1ccccc1C(=O)NC(C(=O)OCC(=O)NNC(=O)c1cccs1)C(C)C (stereo not given) | / | / | / | / | / | . | / | /
COC(=O)[C@]12CCCCC=C1N(CCc1ccc(OC)c(OC)c1)C(=O)[C@H](CC(=O)NCC1CCCCC1)C2 | / | / | / | / | / | . | / | /
CC(=O)Nc1ccc(NC2=C/C(=N/S(=O)(=O)c3cccs3)c3ccccc3C2=O)cc1 | / | 13.6 | . | . | . | . | 31.6 | .
